Source: PubChem BioAssay (several laboratories)
The list is not random: actives were taken first. Their share in the collection is about 2.9%.
FAS-TE inh: blocks the thioesterase domain of human fatty acid synthase | P49327 | recombinant FAS-TE, OMFH fluorogenic substrate, fluorescence endpoint | inhibition, % at 15 µM | actives 0.67% (n = 360,000);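 active means compounds whose normalised, plate-corrected inhibition of enzyme fluorescence in the single-dose primary screen is 50% or more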
proKLK7 act: proKLK7 (human) activation, primary screen; purified proKLK7, EDANS-DABCYL substrate fluorescence; 100% is mature enzyme control, 0% vehicle; activation, % at 7 µM; P49862; actives 0.9% (n = 370,000);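 active means activation above the mean of all tested compounds plus 3 SD, computed per campaign excluding outliers beyond control limits, cut at about 13% in these data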
GAA850 FXN act: activators of GAA850 frataxin (FXN) promoter. AID 540364. HEK293 lucGAA850 FXN promoter luciferase reporter, 24 h; percent of 10 µM SAHA response. actives 0.56% (n = 360,000). activation, % at 6 µM;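 active means activation above the average of all compounds screened plus 3 SD, cutoff fixed separately per campaign, cut at about 7.5% in these data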
SMARCA2 act: activators of SMARCA2 function | MG213 cells, MMTV-luciferase reporter, dexamethasone, overnight | activation, % at 9.1 µM | actives 1% (n = 370,000) | AID 652017; in the data active means activation above about 7.8%
A number is an active result; i = inactive; nt = no result shown.

SMILES | FAS-TE inh | proKLK7 act | GAA850 FXN act | SMARCA2 act
Cc1ccsc1C(=O)NCCc1nnc2ccccn12 | i | i | i | 7.8
O=C(NCCc1ccc(C(F)(F)F)cc1)C1COc2ccccc2O1 (stereo unspecified) | i | i | i | i
C=CCNC(=O)c1ccccc1NC(=O)Nc1ccccc1 | i | i | i | 7.8
N#Cc1c(-c2cccs2)cc(-c2ccccn2)nc1N | i | i | i | i
CCOC(=O)N1CCN(C(=O)C[C@@H]2C[C@@]3(C(=O)OC)CC(C)(C)CC=C3N(CCc3ccc(OC)c(OC)c3)C2=O)CC1 | nt | i | nt | i
Cc1cccc(N/N=C2/COC(C)(C)CC2=O)c1 | i | i | i | 7.9
O=C(N/N=C/c1cccc([N+](=O)[O-])c1)C1CC1c1ccccc1 (stereo unspecified) | i | i | i | 9.1
Cc1ccc2nc(-c3ccc(Cl)cc3)c(Cc3ccsc3)n2c1 | nt | i | nt | 7.8
CCC(C)(C)C1CCC(=NNC(=O)c2ccoc2C)CC1 (stereo unspecified) | i | i | i | 11
O=C(c1ccc(Cn2cc(Cl)cn2)o1)N1CCN(Cc2ccc3c(c2)OCO3)CC1 | i | nt | i | nt
COc1ccc(NC(=O)c2sc(SCc3ccccc3)nc2N)cc1 | i | i | i | i
CCOc1ccc2nc(SC(C)C(N)=O)[nH]c2c1 (stereo unspecified) | i | i | i | 7.9
O=C(/C=C/c1ccncc1)c1ccc(NC(=O)c2ccccc2F)cc1 | i | nt | 12 | nt
O=c1oc2c3c4c(cc2s1)CCCN4CCC3 | i | i | i | i
Cc1cc(C)c(C2C(C#N)=C(N)Oc3n[nH]c(C)c32)cc1CN1CCCC1 (stereo unspecified) | i | i | i | 7.9
O=c1cc(-c2ccc(O)cc2)oc2ccc(O)cc12 | i | i | i | 7.9
O=C(/C=C/Nc1ccccc1Oc1ccccc1)c1ccco1 | i | i | i | 7.9
c1ccc(-c2cnc(-c3ccccc3)nn2)cc1 | i | i | i | 7.9
Nc1c(-c2cccs2)cnc2c(-c3ccc(F)cc3)cnn12 | i | i | i | i
CCOC(=O)c1ccc(N=c2scc(C)n2CC)cc1 | i | i | i | 7.8
O=C(N/N=C/c1ccccn1)c1cc(C2CC2)nc2ccccc12 | i | nt | i | nt
Cc1ccc(NC(=O)CCC(=O)N/N=C/c2cc([N+](=O)[O-])ccc2O)cc1 | i | i | i | i
O=C(Nc1cccc(-c2ccc(N3CCCCC3)nn2)c1)c1ccc(Br)o1 | i | i | i | 7.9
Cc1ccc(OCCOC(=O)c2sc(=S)n(C)c2C)cc1 | 58.5 | i | i | i
COc1ccc(-c2ccc(OC)c([C@H]3[C@H]4C=CC[C@@H](C)[C@@H]4C(=O)N3Cc3ccccc3)c2)cc1 | i | i | i | i
SMILES | FAS-TE inh | proKLK7 act | GAA850 FXN act | SMARCA2 act
O=C(Nc1ccccc1)Nc1cccc(-c2cn3cccnc3n2)c1 | i | i | i | i
COc1ccc(/C(C)=N/NC(=O)c2ccccc2N)cc1 | i | i | i | 7.9
C=CCNS(=O)(=O)c1cccc2cc(C(=O)O)c(O)cc12 | i | 27.0 | i | i
C[C@H](CO)N1C[C@H](C)[C@@H](CN(C)C(=O)NC2CCCCC2)Oc2ccc(NC(=O)Cn3cnnn3)cc2C1=O | i | i | i | i
CC(C)C(N)c1csc(Nc2nncc3ccccc23)n1 (stereo unspecified) | i | i | i | i
O=C(CSc1ccsc1[N+](=O)[O-])Nc1cccc(F)c1 | i | i | i | i
CCN(CC)S(=O)(=O)c1ccc(Nc2ccc(-c3ccc4c(c3)OCCO4)nn2)cc1 | i | i | i | 8.6
O=C(COc1ccc(Cl)cc1)Nc1nc(-c2ccc(S(=O)(=O)N3CCOCC3)cc2)cs1 | 63.4 | i | i | i
O=C(Nc1ccc(Oc2cccnc2)cc1)c1cccc([N+](=O)[O-])c1 | 57.4 | nt | i | nt
O=[N+]([O-])c1nn(-c2ccc3c(c2)OCCO3)n(O)c1=NCc1ccc(F)cc1 | i | i | i | i
Nc1c(C(=O)N2CCOCC2)sc2nc(N3CCOCC3)c3c(c12)CCCC3 | i | i | i | i
CCOC(=O)c1sc(=S)n(C)c1NC(=O)c1ccc(OC)cc1 | i | i | i | i
O=C1N[C@@H](Cc2c[nH]c3ccccc23)C(=O)N[C@H]1Cc1ccccc1 | i | i | i | i
O=C(NCc1ccccc1)c1cc(-c2ccco2)on1 | i | i | i | i
CCCCOc1nc(N2CCOCC2)nc(C)c1[N+](=O)[O-] | i | i | i | i
COc1ccc2c(c1)[C@H]1[C@H](CO2)[C@H](c2ccccc2)[C@]2(C)C(=O)Nc3cc(C)ccc3C(=O)N12 | i | i | i | i
COc1ccccc1NS(=O)(=O)c1cc(C(=O)N2CCN(C(=O)c3ccco3)CC2)ccc1F | i | i | i | i
O=[N+]([O-])c1ccc(-n2cc(-c3ccccc3)nn2)cc1 | i | i | i | i
O=C(CSc1nc2ccccc2c(=O)n1-c1ccccc1)NC(=O)CN1CCCC1=O | i | i | i | i
COCCNC(=O)/C(C#N)=C/c1c(N2CCN(C)CC2)nc2c(C)cccn2c1=O | i | i | i | i
Cc1cccc([C@@H]2[C@@H]3C(=O)N(Cc4ccccc4)C(=O)[C@@H]3[C@]3(Cc4ccccc4)C(=O)N(c4ccccc4)C(=O)N23)c1 | 91.9 | i | i | i
COc1cc(C2C(C(=O)c3cccs3)=C(O)C(=O)N2CCN2CCOCC2)cc(OC)c1OC (stereo unspecified) | i | i | i | i
CCC1CCCN1Cn1cnc2c([nH]c3ccc(Cl)cc32)c1=O (stereo unspecified) | i | i | i | 9.7
CN1CCN(C(=O)c2ccc(Cn3cc(Cl)cn3)o2)CC1 | i | i | i | 7.9
COc1ccc2cc1Oc1ccc(cc1)C[C@H]1c3c(cc(OC)c4c3Oc3c(ccc5c3[C@H](C2)N(C)CC5)O4)CCN1C | 66.1 | nt | i | nt
SMILES | FAS-TE inh | proKLK7 act | GAA850 FXN act | SMARCA2 act
COc1ccc(/C=C/c2cc(-c3ccc(C)cc3)o[n+]2C)cc1 | i | 32.1 | i | i
COc1ccc(-c2ccnc3nc(N4CCOCC4)nn23)cc1 | i | 44 | i | i
Cc1ccc(S(=O)(=O)NNC(=O)Nc2ccc(Cl)cc2)cc1 | i | i | i | 8.8
CC(Sc1nnc(-c2cccnc2)n1-c1ccccc1F)C(=O)N1CCCc2ccccc21 (stereo unspecified) | nt | i | nt | 7.9
COc1ccc2cc1Oc1ccc(cc1)CC1c3c(cc(OC)c4c3Oc3cc5c(cc3O4)CCNC5C2)CCN1C (stereo unspecified) | i | nt | i | nt
Cc1ccc(-c2noc(CCCOc3ccc(Cl)cc3Cl)n2)cc1 | i | i | i | i
CCC(=O)N1CCN(c2ccc(Cl)cc2NC(=O)c2ccc(N3CCCC3)c([N+](=O)[O-])c2)CC1 | i | i | i | i
C=C(NC(=O)C(=C)NC(=O)c1csc(C2=NC3c4csc(n4)C4NC(=O)c5csc(n5)C(C(C)(O)C(C)O)NC(=O)C5CSC(=N5)/C(=C/C)NC(=O)C(C(C)O)NC(=O)c5csc(n5)C3(CC2)NC(=O)C(C)NC(=O)C(=C)NC(=O)C(=C)NC(=O)C(C(C)C)NC2C=Cc3c(C(C)O)cc(nc3C2O)C(=O)OC4C)n1)C(N)=O (stereo unspecified) | i | i | i | 8.6
CC(=O)c1ccc(OCC(O)CNCc2ccc3c(c2)OCO3)cc1 (stereo unspecified) | i | i | i | i
CCCN1CCC(NC(=O)Nc2ccc(F)cc2F)CC1 | i | i | i | i
